Shown are actives, neighbours in structure and some others; about 7.4% of the full set was active somewhere.
FLuc modulator – counter-screen for miR-21 project: firefly luciferase inhibitors or activators; purified FLuc, Km substrates, luminescence inhibition; Potency, µM (titrated, usually from 57.5 µM), actives largely listed as inhibitors; 360,000 tested, 6.9% active; note: nearly all actives have a fitted effect of over 55% in size
Target sequence (P08659 whole entry, looked up): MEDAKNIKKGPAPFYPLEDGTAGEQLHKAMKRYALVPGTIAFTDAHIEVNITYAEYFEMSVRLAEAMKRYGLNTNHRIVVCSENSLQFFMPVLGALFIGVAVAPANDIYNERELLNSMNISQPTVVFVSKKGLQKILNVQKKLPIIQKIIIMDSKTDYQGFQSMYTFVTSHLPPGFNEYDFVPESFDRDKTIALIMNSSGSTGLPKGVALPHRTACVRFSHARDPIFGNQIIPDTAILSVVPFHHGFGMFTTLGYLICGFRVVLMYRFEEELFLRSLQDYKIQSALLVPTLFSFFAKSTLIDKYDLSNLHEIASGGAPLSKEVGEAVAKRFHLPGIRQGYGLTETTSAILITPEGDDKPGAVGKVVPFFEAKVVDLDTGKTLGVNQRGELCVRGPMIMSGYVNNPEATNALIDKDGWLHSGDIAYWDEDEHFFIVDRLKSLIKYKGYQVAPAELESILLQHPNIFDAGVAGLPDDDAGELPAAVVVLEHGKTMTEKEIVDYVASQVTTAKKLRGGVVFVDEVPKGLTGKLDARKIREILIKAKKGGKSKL
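Biochemical qHTS of compounds, final roughly 60 µM downward over six points, against 10 nM purified firefly luciferase using Km concentrations of substrates (10 uM D-luciferin, 10 uM ATP) in Tris acetate pH 7.5 buffer; luminescence output.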
ELG1 genotox – genotoxicity induction in ELG1-luciferase HEK293T cells; AID 504466; HEK293T ELG1-luciferase reporter, luminescence, 16 h; 330,000 tested, 1.3% active; Potency, µM (top dose mostly 46 µM), actives largely listed as activators; note: nearly all actives have a fitted effect of over 60% in size
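HEK293T cells expressing luciferase-tagged ELG1 were exposed to compound or DMSO vehicle for 16 hr at 37 °C and 5% CO2. Luciferase activity was then measured with ONE-Glo after 30 min at room temperature.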
Rab9 prom act – Rab9 promoter activation; Huh7 Rab9 promoter-luciferase reporter, luminescence, 24 h; Potency, µM (top dose mostly 9.22 µM), hits mostly activators; 320,000 tested, 2.8% active; AID 485297; note: nearly all actives have a fitted effect of over 60% in size
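Stable Rab9-luc Huh7, 1500 cells/well, 2 h settle; cmpd in DMSO, 24 h, 37 °C/5% CO2; luciferase reagent 10 min RT; luminescence.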
SMN2 splice up – SMN2 splice variant enhancement; HEK293 SMN2-luciferase splicing reporter, luminescence, 30-36 h; Potency, µM (titrated, usually from 46.1 µM), usual class: activators; 210,000 tested, 2.8% active; AID 1458; note: nearly all actives have a fitted effect of over 55% in size
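HEK293 cells carry an SMN2 minigene-luciferase reporter in which exon 7 inclusion puts luciferase in frame. Cells were seeded at 2000 cells/well, attached for 10-12 hours, then exposed to compounds for 30-36 hours at 37C before ONE-Glo luminescence.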
NPC1 promoter act – NPC1 promoter activation; Huh7 NPC1 promoter luciferase reporter, 24 h; Potency, µM (series often up to 9.22 µM), actives largely listed as activators; 320,000 tested, 2.4% active; AID 485313; note: nearly all actives have a fitted effect of over 60% in size
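Huh7 cells stably carrying NPC1 promoter–luciferase, plated in Opti-MEM with 10% FBS for 2 h, were exposed to compound in DMSO for 24 h at 37 °C; luciferase reagent was added for 10 min and luminescence read.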
Hits are given with their value; n = inactive; u = inconclusive; x = not tested or not shown; [ ] = another dose, or the depositor's remark. Calls come from the whole dose curve; as a rule, active = well fitted curve in the direction sought with a large enough effect; inconclusive = small, poorly fitted or top-dose-only effect, or another doubt; inactive = no such curve, though single readings can be large; an effect the other way counts as inactive or inconclusive.

SMILES	FLuc modulator	ELG1 genotox	Rab9 prom act	SMN2 splice up	NPC1 promoter act
COc1ccc(-c2cc(C(=O)Oc3ccc(C)cc3)c3cc(C)ccc3n2)cc1	n	x	x	n	x
Cc1c(C(=O)NCc2ccoc2)oc2ccc3c(c12)C(=O)CC(C)(C)O3	8.49µM	u	u	15.8µM	u
Clc1ccc(-c2noc(CCCc3ccccc3)n2)cc1	27µM	u	n	n	n
O=c1[nH]cnc2nn(-c3ccccc3)nc12	21.3µM	u	u	u	u
O/C(=C\c1nc2ccccc2nc1/C=C(\O)c1ccccc1)c1ccccc1	1.07µM	n	4.47µM	u	3.16µM
COC(=O)c1ccc2c(c1)sc(=NC(=O)CCS(=O)(=O)c1ccccc1)n2C	n	n	n	x	n
COc1cc2nc(Nc3ccc(C)c(Cl)c3)nc(N)c2cc1OC	21µM	n	n	x	n
CCOc1ccc(-c2nc(CSCC(=O)N3CCN(C(=O)c4ccco4)CC3)c(C)o2)cc1	19µM	n	n	n	n
Cc1cc(C)nc(NNS(=O)(=O)c2c(F)cc(F)cc2Br)n1	x	n	x	x	x
COc1ccc(C(=O)C(OC(=O)c2ccccc2Cl)c2ccccc2)cc1 (configuration not stated)	13.5µM	u	3.98µM	n	u
CCOC(=O)C1CCN(C(=O)Cn2ncc3c4ccccc4n(C)c3c2=O)CC1	n	x	x	n	x
CCOc1ccc(S(=O)(=O)NCCC(=O)OCC(=O)c2ccc(NC(C)=O)cc2)cc1	n	n	n	x	n
COc1ccc(N(CC(=O)NCc2ccc(F)cc2)C(=O)Cn2nnc(-c3ccc(C)o3)n2)cc1OC	n	n	n	x	n
COc1cccc2sc3ccc(C#CC4(O)CCCCC4)cc3c(=O)c12	2.1µM	u	2.8µM	x	1.6µM
O=C1c2ccccc2S(=O)(=O)N1Cc1nnc(-c2ccccc2Br)o1	21µM	n	n	n	n
CCn1ccc(C(=O)Nc2ncc(C)s2)n1	u	n	0.79µM	x	0.79µM
CC1SCC(=NOCc2ccccc2)CS1 (configuration not stated)	19µM	u	u	x	u
N#Cc1ccc(/C=C(\C(=O)C(=O)O)c2ccc3ccccc3n2)cc1	u	u	u	x	n
O=C(NC(=S)Nc1cccc2cccnc12)c1ccccc1	7.57µM	n	u	n	u
Cn1c(Cl)c(C(=O)Nc2ccc(Cl)cc2)c2ccccc21	6µM	n	n	n	u
O=C(/C=C/c1ccccc1Cl)c1cccnc1	17µM	n	n	n	n
Cc1ccccc1CCNC(=O)c1cc2ccccn2n1	10.7µM	x	x	x	x
O=[N+]([O-])/C=C\c1ccc(N2CCCC2)c(F)c1	u	n	n	5.6µM	n
COc1ccccc1CNC(=O)CCN=C1NS(=O)(=O)c2ccccc21	n	n	n	x	n
Cc1ccc(NC(=O)CSc2nnc(NC(=O)c3ccc(S(=O)(=O)N4CCOCC4)cc3)s2)cc1	2.69µM	n	n	u	n
SMILES	FLuc modulator	ELG1 genotox	Rab9 prom act	SMN2 splice up	NPC1 promoter act
COc1ccccc1C(CNC(=O)c1cccc(NS(=O)(=O)c2ccc(C)c(F)c2)c1)N1CCCC1 (configuration not stated)	n	n	n	x	n
CC(C)c1ccc2[nH]c3nc(SCC(=O)N4CCOCC4)nnc3c2c1	6.7µM	n	n	u	n
COc1ccc(C2c3c(oc4ccc(F)cc4c3=O)C(=O)N2Cc2ccc3c(c2)OCO3)cc1 (configuration not stated)	n	x	x	n	x
COc1ccc(C(=O)Cn2cc[n+](C)c2)cc1	n	n	n	x	n
Cc1nn(-c2nc3ccccc3s2)c(C)c1Oc1ccccc1O	2.4µM	u	3.2µM	u	3.5µM
CC(C)(C)C(=O)N1CCN(c2nc3ccc(Cl)cc3s2)CC1	11µM	u	u	x	2µM
O=C(Nc1ccc(-c2csc(-c3ccccc3)n2)cc1)c1ccccc1Cl	u	n	n	n	n
Cc1ccc(N=Nc2c(N)nn3c(N)c(C#N)c(C)nc23)cc1	n	n	n	x	n
Cc1ccc2c(CNCc3ccc(C)o3)c(C(=O)O)n(Cc3ccc(F)cc3)c2c1	n	x	x	x	x
Cc1ccc(CNC(=O)c2cccc(NC(=O)N3CCSc4ncccc43)c2)cc1	n	x	x	x	x
Cc1ccsc1CN(C)C(=O)C(NC(=O)c1cccc(S(=O)(=O)N2CCOCC2)c1)C(C)C (configuration not stated)	n	n	n	x	n
CC(=O)c1ccc(NC(=O)c2nc3ccccc3nc2N2CCCCC2)cc1	n	x	x	x	x
O=C(Nc1ccc(Cl)c(Cl)c1)N1CCC(N2CCCCC2)CC1	n	n	n	n	n
Nc1nc2ncc(=O)[nH]c2c(=O)[nH]1	x	x	x	n	x
COc1ccccc1OCc1cc(C(=O)N2CCCC(OCc3cccnc3)C2)no1 (configuration not stated)	13µM	8.2µM	2.5µM	x	1.8µM
COc1cccc(CNc2cnc3ccccc3c2)c1O	2.4µM	12µM	1.8µM	3.5µM	1.6µM
CC(Nc1ccc2c(c1)OCCO2)C(=O)N1CCc2ccccc21 (configuration not stated)	27µM	n	n	n	n
COC(=O)c1ccc(CNC(=O)c2ccc3c(c2)OCCO3)cc1	u	n	n	x	n
O=C(N/N=C/c1ccc2c(c1)OCO2)c1cc(-c2ccco2)nc2ccccc12	0.849µM	n	n	x	n
C(=N\Nc1nn[nH]n1)/c1ccccc1	n	n	n	n	n
Cc1ccc(Nc2nnc(SCc3cc(=O)n4ccsc4n3)s2)c(C)c1	n	n	n	n	n
CCN(CC)c1ccc(S(=O)(=O)N2CCCCC2)cc1NC(=O)C1CCC1	n	n	n	x	n
Cc1ccc2nc(C3CCCN(C(=O)NCc4ccccc4)C3)[nH]c2c1 (configuration not stated)	u	n	n	x	n
CNS(=O)(=O)c1ccc(NC(=O)c2ccc(Cl)cc2Cl)cc1	n	n	n	n	n
O=C(N/N=C/c1cc2c(cc1Br)OCO2)c1c[nH]c2ccccc12	9.5µM	n	2.5µM	11µM	2.5µM
SMILES	FLuc modulator	ELG1 genotox	Rab9 prom act	SMN2 splice up	NPC1 promoter act
Fc1ccc(NC(=S)Nc2nccs2)cc1	21µM	n	3.5µM	u	u
CN(C(=O)c1ccco1)c1nc(-c2ccc(Cl)cc2)cs1	6µM	n	3.2µM	x	u
O=C(NN1C(=O)/C(=C\c2cccnc2)SC1=S)c1ccco1	n	n	n	n	n
CCOc1ccc(OCCSc2nc(C)cc(=O)[nH]2)cc1	13µM	u	u	n	u
c1ccc(C(Cc2nc(-c3cccnc3)no2)c2ccccc2)cc1	n	n	n	n	n
O=C(CCC1CCN(C(=O)c2ccccc2Cl)CC1)NCc1ccc(F)cc1	n	n	n	x	n
COc1ccc(C2=NOC(Cn3nc(C(=O)O)cc3-c3ccccc3)C2)cc1 (configuration not stated)	n	n	n	x	n
CCNS(=O)(=O)c1ccc2nc(NC(=O)c3cccnc3)sc2c1	21.3µM	n	u	n	n
COc1ccccc1NC(=O)CSC1=Nc2ccccc2C2=NC(Cc3ccccc3)C(=O)N12 (configuration not stated)	n	x	x	x	x
O=C1NC(=O)/C(=C/c2ccc(-c3ccc(F)cc3O)o2)S1	x	x	n	x	n
O=C(CCCn1c2ccccc2c(=O)c2ccccc21)Nc1cccc(Cl)c1	u	x	x	n	x
CCOc1ccc(CC(=O)Nc2c(C(=O)c3ccc(C)cc3)oc3ccccc23)cc1OCC	n	x	x	n	x
Cc1nc2sc(C(=O)OC(C)C)c(N)c2c(C)c1C	n	n	4.5µM	n	n

Bioassay records as filed in PubChem BioAssay.
